Rows were chosen to be rich in hits. Some 6.9% of all compounds tested hit in one or more screens of this group.
Giardia killer: Giardia lamblia killing. Giardia lamblia trophozoite viability. activity change, % at 7.66 µM, hits read low. 0.15% of 340,000 active; in the data active means activity change below about -80%; inconclusive means between about -30% and that limit;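 further: parasites exposed to compound for two days anaerobically before the ATP read; on the % scale 0 is the no-effect control and ±100 the full control effect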
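Giardia trophozoites, 100 cells per well, were exposed to compounds for 48 hrs at 37 deg C under anaerobic conditions; viability was then read as ATP content by bioluminescence after 15-30 min at room temperature.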
SW480 rereplic: inducers of DNA re-replication in SW480 colon cancer cells. Potency, µM (highest dose often 46.1 µM), inactives show top-dose re-replication activation, hits mostly activators. SW480 DNA re-replication, Hoechst DNA content imaging, 48 h. 1.8% of 340,000 active; further: potency means the concentration at half of the fitted maximal effect; % of control where 0% means no effect; nearly all actives have a fitted effect of over 55% in size
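SW480 cells exposed to compounds for 48 hr at 37 C, 5% CO2, then Hoechst-stained 40 min. Nuclear DNA content imaged by fluorescence scanning (405 nm excitation, 500-530 nm emission); re-replication scored as increased high-intensity nuclei.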
S-ASM inh: inhibitors of human secretory acid sphingomyelinase; P17405; placental ASM, HMU-PC fluorogenic substrate, 60 min; Potency, µM (titrated, usually from 57.5 µM), for inactives: at the highest dose activity change, negative = inhibition, usual class: inhibitors; 0.006% of 340,000 active; further: potency means the concentration at half of the fitted maximal effect
Target sequence (P17405 47-631 limits assumed): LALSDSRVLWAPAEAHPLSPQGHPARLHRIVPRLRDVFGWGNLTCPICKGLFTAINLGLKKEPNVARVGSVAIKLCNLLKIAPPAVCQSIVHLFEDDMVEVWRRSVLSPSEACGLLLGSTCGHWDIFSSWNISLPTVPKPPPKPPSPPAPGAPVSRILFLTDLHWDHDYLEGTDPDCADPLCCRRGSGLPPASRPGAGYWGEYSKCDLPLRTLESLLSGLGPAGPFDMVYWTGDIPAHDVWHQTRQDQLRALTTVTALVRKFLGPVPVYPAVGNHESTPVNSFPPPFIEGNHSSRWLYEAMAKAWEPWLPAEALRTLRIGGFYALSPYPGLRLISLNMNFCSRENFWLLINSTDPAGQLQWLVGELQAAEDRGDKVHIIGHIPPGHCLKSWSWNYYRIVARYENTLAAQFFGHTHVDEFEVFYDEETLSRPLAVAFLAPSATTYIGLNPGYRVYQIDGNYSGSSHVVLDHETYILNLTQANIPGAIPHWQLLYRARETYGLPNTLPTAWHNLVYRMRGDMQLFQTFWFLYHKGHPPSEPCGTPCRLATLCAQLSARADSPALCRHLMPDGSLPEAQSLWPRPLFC
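Human placenta-derived ASM enzyme was preincubated with compound for 10 minutes at room temperature, then given fluorogenic substrate HMU-PC0 (9 uM final) for 60 minutes at 37 °C; a pH 10 stop preceded fluorescence reading at Ex 386/Em 447 nm.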
KB-3-1 tox: kills parental KB-3-1 adenocarcinoma cells; AID 1347075; 1.4% of 400,000 active; KB-3-1 viability, CellTiter-Glo ATP luminescence, 72 h; Potency, µM (top dose mostly 46.1 µM), hits mostly cytotoxic; further: potency means the concentration at half of the fitted maximal effect; on the % scale 0 is the no-effect control and ±100 the full control effect; nearly all actives have a fitted effect of over 60% in size
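Multi-concentration cytotoxicity screen in KB-3-1 cells grown in DMEM lacking phenol red with 10% FBS. After 72 h at 37 °C with compound, ATP-dependent luminescence was recorded.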
MCF10A rereplic: induces DNA re-replication in MCF 10a normal breast cells; MCF 10A DNA re-replication, Hoechst nuclear intensity, 48 h; Potency, µM (doses to about 46.1 µM), inactives show at the highest dose activity, positive = re-replication, hits mostly activators; 2.9% of 350,000 active; AID 624296; further: potency means the concentration at half of the fitted maximal effect; % of control where 0% means no effect; nearly all actives have a fitted effect of over 50% in size
KB-V1 MDR tox: KB-V1 MDR subline cytotoxicity | KB-V1 MDR cells viability, CellTiter-Glo, 72 h | Potency, µM (highest dose often 46.1 µM), hits mostly cytotoxic | 3.4% of 400,000 active | AID 1347076; further: potency means the concentration at half of the fitted maximal effect; on the % scale 0 is the no-effect control and ±100 the full control effect; nearly all actives have a fitted effect of over 60% in size
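KB-V1, DMEM (no phenol red) + 10% FBS; cpd pin-transferred, titration series; 72 h, 37 degrees C; CellTiter-Glo, luminescence. Data normalized, curve-fit.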
* marks the source's active call; other numbers are inactive results; i = inactive; u = inconclusive; x = no result shown; ! = repeats disagree; [ ] = another dose, or the depositor's remark. Unless noted, the call rests on the fitted dose curve; in most records, active means well fitted curve in the direction sought with a large enough effect; inconclusive means small, poorly fitted or top-dose-only effect, or another doubt; inactive means no such curve, though single readings can be large; an effect the other way counts as inactive or inconclusive.

SMILES | Giardia killer | SW480 rereplic | S-ASM inh | KB-3-1 tox | MCF10A rereplic | KB-V1 MDR tox
CC(=O)N1CCN(c2ccc(NS(=O)(=O)c3ccc4c(c3)CC(=O)N4)cc2)CC1 | x | x | x | u | x | i
Cc1ccc(Cn2c(C)c(CNCc3ccc(OC(C)C)cc3)c(C(=O)O)c2C)cc1 | x | x | x | i | x | u
Cc1cnc(/C=C/c2ccc(N(C)C)cc2)cn1 | x | x | x | i | x | i
CC(C)(C)c1ccc(C2CC2C(=O)N/N=C\c2cc3ccccc3nc2Cl)cc1 (centres undefined) | 7 | -7% | 0% | i | 11% | 10µM*
CCOc1ccc(C(=O)Nc2nc3ccccc3[nH]2)cc1OCC | 1 | 2% | 10% | u | 18% | 5.2µM*
CCOc1ccccc1NC(=O)C(CC)n1c(C(=O)OC)cc2occc21 (centres undefined) | x | x | x | i | x | i
CCCc1cc2c(OC(=O)CC)c(-c3ccc(C(=O)OCC)o3)c(=O)oc2cc1OC | -28 | u | i | i | 21µM* | i
Cc1cccc(C(=O)Oc2ccc(/C=N/O)cc2)c1 | -3 | 5% | -4% | i | 1% | i
O=C(CN1CCc2ccccc2C1)NC1CCCC1 | -14 | 18µM* | 1% | i | 8% | i
COc1cc2c(cc1OC)CN(C(=O)C1CCC(=O)N(CCCN3CCOCC3)C1)CC2 (centres undefined) | -20 | -3% | 5% | i | 5% | i
O=[S+]1([O-])N=C(Oc2cccnc2)c2ccccc21 | x | x | x | i | x | i
CCCC(=O)OCC(=O)NCc1ccc(Cl)cc1 | -1 | -3% | 1% | i | 2% | i
Cc1ccc(C(=O)Nc2ccc(-c3nc4ccccc4[nH]3)cc2)cc1Br | x | x | x | i | x | i
O=C(CN1CCN(CCC(=O)Nc2ccccc2F)CC1)Nc1ccc(F)cc1 | 0 | -4% | -3% | i | 26% | i
Cc1ccc(/C=N/n2cc(-c3ccccc3)[nH]c2=S)s1 | 10 | 18µM* | -2% | i | 6%[9.22 µM] | i
Cc1ccc2c(Sc3ccccc3)c(C(=O)NCc3ccccc3F)[nH]c2c1 | x | x | x | i | x | i
COc1ccccc1-n1cc(-c2ccc(C)cc2)[nH]c1=S | 0 | u | -1% | u | 18µM* | 23µM*
CCN(Cc1cccs1)c1ncnc2ccc(-c3ccc4c(c3)OCO4)cc12 | x | x | x | i | x | i
Cc1ccc(CN(C)C(=O)c2ccc(S(=O)(=O)N(C)c3ccccc3)cc2)o1 | -11 | 8.2µM* | 4% | i | u | i
CCC(=O)N1CCc2cc(Br)cc(S(=O)(=O)N3CCCC(C(=O)N(C)c4ccc(Br)cc4)C3)c21 (centres undefined) | x | x | x | u | x | i
COc1ccc(-c2sc3ccc(N4CCOCC4)cc3c2C#CC(C)(C)O)cc1 | -14 | -14% | 41% | i | 5% | i
O=C(CSCc1ccc([N+](=O)[O-])cc1)NC1CC1 | 20 | -4% | 5% | i | 6% | i
[O-][n+]1c2cc(C(F)(F)F)ccc2c2n1CCN=C2c1ccc(Cl)cc1 | -89* | -6% | -5% | u | u | i
CCc1ccc(CN(Cc2cn[nH]c2-c2ccc(OC)cc2)C(=O)Nc2ccc(C)c(F)c2)cc1 | x | x | x | i | x | i
O=[N+]([O-])c1ccccc1/C=C1\C=Cc2ccccc21 | x | x | x | i | x | i
SMILES | Giardia killer | SW480 rereplic | S-ASM inh | KB-3-1 tox | MCF10A rereplic | KB-V1 MDR tox
Clc1ccc(OCCN2CCN(c3ncnc4sccc34)CC2)cc1 | -4 | 3% | 0% | u | 8% | 2.9µM*
S=c1[nH]c(-c2ccccc2)cn1/N=C/c1ccccc1Br | 11 | 1% | -3% | i | 14% | i
CSC(SC)=C(C#N)C(=O)c1ccccc1 | -5 | u | 1% | i | 23µM* | u
CCCn1nc(NC(=O)CC(C)C)c2cc3cccc(C)c3nc21 | 13 | 10µM* | i | i | 10µM* | i
O=C(Nc1ccc(Cl)c(Cl)c1)c1ccc(Cn2c(=O)[nH]c3ccsc3c2=O)cc1 | -9 | 1% | -6% | u | 16µM* | i
Nc1[nH]c(C(=O)c2ccccc2)c(-c2ccccc2C(F)(F)F)c1C(=O)NCCc1c[nH]c2ccccc12 | x | x | x | u | x | i
O=C(COc1ccc(C(=O)c2ccccc2)cc1)NCC1CCCCC1 | 13 | 0% | 0% | i | 18µM* | i
COc1ccc(CCN(C)C(=S)NC(=O)c2ccc(F)cc2Cl)cc1OC | 29 | -10% | 3% | i | -6% | 15µM*
CCC(=O)Nc1ccc(C=C(C(C)=O)C(C)=O)cc1 | 19 | -3% | 7% | u | 16µM* | i
O=[N+]([O-])c1nn(-c2ccc3c(c2)OCCO3)n(O)c1=NCc1ccccc1Cl | u | -6% | -5% | i | 3% | u
O=[N+]([O-])c1ccc(NN=Cc2cccc([N+](=O)[O-])c2)cc1 | 7 | 25% | -3% | i | 23µM* | i
CN(Cc1ccccc1)C(=O)CSc1nc2c(c(C(F)(F)F)n1)CCc1ccccc1-2 | -10 | -6% | -2% | 18µM* | 19% | u
CC(C)CCn1c(Sc2nc3ccccc3o2)nc2c1c(=O)[nH]c(=O)n2C | 9 | u | -2% | i | u | 15µM*
Clc1ccc(CCNC(c2nnc(-c3ccccc3)o2)c2ccccc2Cl)cc1 (centres undefined) | x | x | x | i | x | u
Cc1cc(N2CCN(Cc3cn(C)nc3-c3ccccc3F)CC2)cc(C)n1 | 3 | 7.3µM* | -2% | 6.5µM* | 16µM* | i
Cc1cc2nnc(SCC(=O)NCc3ccco3)n2c2ccccc12 | -19 | 18µM* | -2% | 5.8µM* | u | i
Cc1nc(-c2cccc(F)c2)sc1CCNC(=O)c1c(F)cccc1Cl | x | x | x | i | x | i
COc1ccc(C(=O)c2[nH]c(N)c(C(=O)NCCc3c[nH]c4ccccc34)c2-c2ccc(Cl)cc2)cc1 | x | x | x | i | x | i
CCn1cc(CNC(=O)c2cc(-c3ccc(C)cc3)nc3ccc(Br)cc23)c(C)n1 | x | x | x | i | x | i
Cc1cccc(NC(=O)c2cccc(Cn3cc(Br)c([N+](=O)[O-])n3)c2)c1C | 6 | -2% | -1% | u | -4% | 12µM*
CCc1nnc(NC(=O)c2nc(S(=O)(=O)Cc3ccc(C)cc3)ncc2Cl)s1 | 0 | 93% | -4% | 16µM*! | 1.3µM* | u

Screening data: PubChem, National Center for Advancing Translational Sciences (NCATS)
